# Experimental data: publication PMC4336329 (PLoS ONE, 2015)
# The whole screen tested about 310,000 compounds, of which about 14,000 (4.5%) showed an effect of 50% or more. Effects have a minus sign here. The list comes from a sample in which strong results are over-represented; it also holds similar structures and randomly drawn compounds.
# Target: human ether-à-go-go-related gene (hERG) potassium channel (human, UniProt Q12809)
# Experiment: primary screen, population patch clamp on CHO cells stably expressing hERG; higher = less effect of the substance
# 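Also: peak tail current of the secondary pulse compared with the same well before compound.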
# Sequence of human ether-à-go-go-related gene (hERG) potassium channel (Q12809 whole entry, looked up): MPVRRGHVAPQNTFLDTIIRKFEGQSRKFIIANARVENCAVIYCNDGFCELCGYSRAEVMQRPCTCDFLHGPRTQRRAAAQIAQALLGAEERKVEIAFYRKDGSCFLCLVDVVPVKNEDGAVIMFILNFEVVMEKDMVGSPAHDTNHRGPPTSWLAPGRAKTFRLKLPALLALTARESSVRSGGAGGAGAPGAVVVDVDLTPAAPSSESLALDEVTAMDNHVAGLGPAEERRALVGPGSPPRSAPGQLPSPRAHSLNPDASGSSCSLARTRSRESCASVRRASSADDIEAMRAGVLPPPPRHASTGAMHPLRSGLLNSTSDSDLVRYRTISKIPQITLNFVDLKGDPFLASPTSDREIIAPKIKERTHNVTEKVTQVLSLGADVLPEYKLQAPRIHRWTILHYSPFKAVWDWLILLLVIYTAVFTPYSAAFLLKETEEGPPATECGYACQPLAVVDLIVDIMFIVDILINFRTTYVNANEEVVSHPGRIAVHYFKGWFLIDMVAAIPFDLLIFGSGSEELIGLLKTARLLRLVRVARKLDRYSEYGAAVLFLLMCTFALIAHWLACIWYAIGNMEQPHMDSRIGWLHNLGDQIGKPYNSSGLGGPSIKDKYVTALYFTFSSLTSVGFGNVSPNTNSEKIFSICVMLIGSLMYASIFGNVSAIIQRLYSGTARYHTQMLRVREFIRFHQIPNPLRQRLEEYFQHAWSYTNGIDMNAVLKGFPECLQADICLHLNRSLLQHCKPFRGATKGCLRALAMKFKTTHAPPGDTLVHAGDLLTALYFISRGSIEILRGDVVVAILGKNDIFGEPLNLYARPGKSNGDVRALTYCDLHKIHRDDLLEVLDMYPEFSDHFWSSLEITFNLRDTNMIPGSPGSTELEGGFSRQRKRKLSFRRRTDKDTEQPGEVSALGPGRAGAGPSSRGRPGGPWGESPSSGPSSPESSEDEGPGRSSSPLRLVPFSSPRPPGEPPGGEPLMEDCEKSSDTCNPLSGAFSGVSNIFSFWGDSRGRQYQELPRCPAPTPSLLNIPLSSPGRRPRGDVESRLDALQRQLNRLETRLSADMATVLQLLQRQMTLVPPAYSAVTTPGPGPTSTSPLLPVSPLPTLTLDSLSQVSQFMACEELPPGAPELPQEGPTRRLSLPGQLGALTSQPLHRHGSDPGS
row,SMILES,"hERG current change (%, negative = inhibition) at 10uM"
1,c1ccc(-n2ncc3c(N4CCCC4)ncnc32)cc1,-8.17%
2,CCn1c(SCC(=O)Nc2c(C#N)cnn2-c2ccccc2)nnc1-c1cccs1,-13.6%
3,Nc1ccc(-c2nc3ccc(N)cc3[nH]2)cc1,7.85%
4,O=C(CN1C(=O)C2C3C=CC(C3)C2C1=O)NC1CCCc2ccccc21 (stereo not shown),-2.95%
5,O=C(Nc1nccs1)c1ccc(COc2ccccc2)o1,15.6%
6,CCOC(=O)c1sc(NC(=O)CSc2nccc(C)n2)c(C#N)c1C,-4.68%
7,Cc1cccnc1NC(=O)Nc1cccs1,12.4%
8,COc1ccc(/C=C/C(=O)NCCCN2CCOCC2)cc1,-29.4%
9,Cc1cc(CCCCCCCCc2cc(C)cc(=O)o2)oc(=O)c1,-2.63%
10,COc1ccc(C(=O)/C=C/Nc2cc(C)on2)c(OC)c1,-6.33%
11,COc1cc([N+](=O)[O-])ccc1NC(=O)NCc1ccccn1,11.7%
12,COc1ccc(Cl)c(N2CCN(CCCNC(=O)Nc3ccc(C)cc3)CC2)c1,-72.4%
13,Cc1c(C#N)c2ccccc2n1CC(=O)NCC1CCCO1 (stereo not shown),16.8%
14,CCOc1ccc([N+](=O)[O-])cc1CNCCc1ccccc1.Cl,-45.5%
15,O=C(N/C(=C\c1cccnc1)c1nc2ccccc2[nH]1)c1cccc(Br)c1,-54.9%
16,COc1ccc(CNCCc2cccc(F)c2)c2ccccc12.O=C(O)C(=O)O,-74%
17,Cc1ccccc1C(=O)N1CCN(c2ncnc3c2cnn3-c2ccccc2)CC1,-9.76%
18,CCOC(=O)Cn1c(=O)n(CC(=O)OCC)c2ccccc21,12.3%
19,CC(C)[C@H](NC(=O)[C@H]1N2C(=O)c3ccccc3C2SC1(C)C)C(=O)NCc1ccco1 (stereo partly shown),2.21%
20,C[n+]1ccn(CC(=O)c2ccc(Cl)cc2)c1.[Br-],-3.61%
21,CCOc1ccc(-c2cc(C)[n+](CCN(CC)CC)c(-c3ccc(OCC)cc3)c2)cc1.[O-][Cl+3]([O-])([O-])[O-],-79.3%
22,O=C1CCCC2=C1C(c1ccccc1)n1c(s/c(=C/c3cccc(F)c3)c1=O)=N2 (stereo not shown),16%

row,SMILES,"hERG current change (%, negative = inhibition) at 10uM"
1,Cc1ccc(C)c(S(=O)(=O)N2CCN(c3nc(-c4cccnc4)nc4ccccc34)CC2)c1,1.45%
2,CCO/C=C1/C(=O)N(CC)c2ccccc21,-8.33%
3,Cc1nn(C(C)C)c(C)c1CN1CCC(C(=O)Nc2cccc(-c3cccc(F)c3)c2)CC1,-67.8%
4,C=C(C)c1cccc(C(C)(C)NC(=O)Nc2ccc(OC)cc2)c1,8.48%
5,CCOc1ccc2c(c1)sc1nc(C(=O)OC)cc(=O)n12,-12.9%
6,O=C(CCNS(=O)(=O)c1cccc2nsnc12)N1CCN(c2ccccn2)CC1,-24%
7,O=C(NC1CCCCC1)c1n[nH]c2c1CCCCC2,2.43%
8,NS(=O)(=O)c1ccc(NC(=O)CN2CCCC2)cc1,3.7%
9,N=c1c(C(=O)NCc2ccc(F)cc2)cc2c(=O)n3ccccc3nc2n1CC1CCCO1 (stereo not shown),-77.4%
10,CCCCC(CC)CNC(=O)c1cccs1 (stereo not shown),8.33%
11,O=C(NCc1ccccc1CN1CCCC1)c1cc2ccccc2o1,-69.4%
12,CN(C)CCn1c(=O)n(-c2ccc(F)cc2)c(=O)c2c3c(sc21)CCCCC3,-18.6%
13,COc1ccc(CCNC(=O)c2cc3c(=O)n4cccc(C)c4nc3n(Cc3ccco3)c2=N)cc1OC,-80.9%
14,O=C(c1cncc(Br)c1)N1CCN(c2ccc(N3CCOCC3)nn2)CC1,-2.06%
15,N=c1c(C(=O)NCC2CCCO2)cc2c(=O)n3ccccc3nc2n1Cc1ccco1 (stereo not shown),-78.7%
16,Cc1cc(C(=O)Nc2ccc3c(c2)CCC3)c2ccccc2n1,10.8%
17,COc1ccc(CN2CCN(Cc3ccccc3F)CC2)c(OC)c1.O=C(O)C(=O)O,-68.5%
18,Cc1ccc(OCC(=O)Nc2ccc(C(=O)O)cc2NC(=O)COc2ccc(C)c(C)c2)cc1C,6.5%
19,CCCCC(=O)NC(=S)Nc1nnn(CCC)n1,9.55%
20,CN1CCN(c2nc(-c3ccccc3O)nc3ccccc23)CC1,9.47%
21,COc1ccc(CC(=O)Nc2nc3ccc(F)cc3s2)cc1S(=O)(=O)N1CCOCC1,-19.4%
